The values below come from PubChem BioAssay.

Test [1] in a line: compounds binding Alexa647 anti-His antibody – biochemical, small-molecule microarray, 635 nm fluorescence, artefact control for SMM control protein annotation, primary screen (AID 1128).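 Note: score merges feature fluorescence with signal-to-noise for each printed compound spot.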 Conditions: higher = more signal.
Test [2] deals with Human papillomavirus type 1a E7 protein (residues 1-88). In words: HPV1a E7 small-molecule binders, primary screen, biochemical, small-molecule microarray, residues 1-88, 635 nm (AID 1129). Particulars: small-molecule microarray binding, fluorescence 635 nm; higher = more signal.
Test [3] concerns the target Focal adhesion kinase 1 (Homo sapiens) (UniProt Q05397). In words: PTK2 protein binding on printed compound slides – biochemical, small-molecule microarray, 635/667 nm fluorescence, BSA, DTT, primary screen (AID 1130).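 Note: composite of spot emission at 667 nm and signal to noise over triplicate slides.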 Conditions: 635 nm fluorescence, higher = more signal.
Test [4] deals with Fibrinogen (Alexa647-labelled). In words: Alexa647-fibrinogen binding to printed small molecules – biochemical, small-molecule microarray, 635/667 nm fluorescence, artefact control for SMM control-protein annotation, profiling panel (AID 1131).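 Note: z-score merges 667 nm fluorescence with per-spot signal-to-noise over triplicate slides.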 Conditions: fibrinogen-A647 binding fluorescence, higher = more signal.
The target of test [5] is Follistatin (Homo sapiens) (UniProt P19883). In words: FST protein binding to printed compounds – biochemical, small-molecule microarray, 635/667 nm fluorescence, primary screen (AID 1132). Conditions: 635 nm fluorescence, higher = more signal.
Test [6] concerns the target Fibroblast growth factor 2 (Homo sapiens) (UniProt P09038). In words: basic fibroblast growth factor binding to printed compounds – biochemical, small-molecule microarray, 635/667 nm fluorescence, primary screen (AID 1133). Conditions: FGF2, fluorescence 635/667, higher = more signal.
Test [7] is described as follows: JC-1 mitochondrial potential readout, lung cancer cells – cell-based, A549, JC-1 fluorescence, basal, 24 h, 100 nL, profiling panel (AID 1138).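 Note: A549 lung adenocarcinoma cells under basal conditions with no added stimulus; test concentration not given here.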 Particulars: higher = more signal.
Another test has as its system Lefty1. In words: Lefty1 protein binding to printed compounds – biochemical, small-molecule microarray, 635/667 nm fluorescence, primary screen (AID 1139). Particulars: fluorescence 635/667, higher = more signal.
Test [8] deals with wheat germ agglutinin (Triticum aestivum), Alexa647-labelled. In words: Alexa647-WGA lectin binding to printed small molecules – biochemical, small-molecule microarray, 635/667 nm fluorescence, artefact control for SMM control-protein annotation, profiling panel (AID 1140).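 Note: score merges 667 nm feature emission with signal to noise over triplicate slides.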 Particulars: WGA-A647 binding, 635 nm fluorescence, higher = more signal.
Test [9] deals with Luciferin 4-monooxygenase (Photinus pyralis) (UniProt P08659). In words: inhibition of purified Photinus pyralis luciferase – biochemical, luminescence, purified enzyme, 2006 set, primary screen (AID 1141).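 Note: cell-free assay with purified firefly luciferase at 100 ng per well in PBS; test concentration not given here.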 Particulars: purified firefly luciferase, SteadyGlo luminescence, 30 min; higher = more signal, called active from +8 up or from −8 down.
Test [10] deals with Wnt5a (protein binding on small-molecule microarray). In words: small molecules binding Wnt5a protein – biophysical, small-molecule microarray, 635/667 nm fluorescence, primary screen (AID 1142).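 Note: fluorescence read at 667 nm with signal to noise per printed feature.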 Conditions: 635 nm fluorescence, higher = more signal.
The nature of test [11]: ATP-based viability of Huh7 replicon cells – cell-based, CellTiter-Glo luminescence, basal, 48 h, cytotoxicity control for HCV replication inhibitor project, primary screen (AID 1143).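 Note: Huh7 hepatoma cells carrying a hepatitis C replication reporter with no stimulus; test concentration not given here.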 Conditions: higher = more signal, called active from +8 up or from −8 down.
The nature of test [12]: Pseudomonas biofilm growth suppression – PAO1 strain, BacTiter-Glo luminescence, LB-PBS, primary screen (AID 1144). Conditions: P. aeruginosa PAO1 biofilm, 12 h, higher = more signal.
A short description of test [13]: basal CRE-LacZ reporter activity in PC12 – cell-based, unstimulated, primary screen (AID 1145). Conditions: no forskolin, luminescence, 4.5 h, higher = more signal, called active from +8 up or from −8 down.
Test [14] is described as follows: forskolin-driven CRE-LacZ activity in PC12 – cell-based, CRE-LacZ reporter, forskolin-stimulated, primary screen (AID 1146).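 Note: PC12 cells with 6xCRE LacZ reporter stimulated by forskolin 10 µM; beta-galactosidase reporter signal reflecting CREB driven transcription.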 Conditions: luminescence, 4.5 h, higher = more signal, called active from +8 up or from −8 down.
In test [15] the target is Streptavidin (Streptomyces avidinii) (UniProt P22629). In words: compounds binding control protein streptavidin – biophysical, small-molecule microarray, 635/667 nm fluorescence, artefact control for SMM compound annotation, primary screen (AID 1147).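 Note: signal reflects streptavidin binding to arrayed compounds as a control protein.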 Conditions: higher = more signal.
Test [16] in a line: probe aInhba binding on compound microarray – biochemical, small-molecule microarray, 635/667 nm fluorescence, primary screen (AID 1148).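 Note: score merges 667nm spot fluorescence with signal-to-noise for antibody binding to printed compounds.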 Particulars: higher = more signal.
The target in test [17] is Torsin-1A (Homo sapiens) (UniProt O14656). In words: TOR1A wild-type binding on microarray – cell lysate, small-molecule microarray, lysate, 635/667 nm, primary screen (AID 1149). Particulars: COS7 hTOR1A-WT lysate, 635 nm fluorescence, higher = more signal.
Test [18] shares this target. In words: torsin A mutant lysate binding on microarrays – cell lysate, small-molecule microarray, COS7 lysate, 635/667 nm fluorescence, primary screen (AID 1150).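 Note: score pools 667 nm emission and signal to noise measuring lysate protein binding.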 Conditions: COS7 hTOR1A mutant lysate, 635 nm fluorescence, higher = more signal.
The subject of test [19] is Sonic hedgehog protein (Shh). In words: Sonic hedgehog microarray binding compounds – biochemical, small-molecule microarray, 635/667 nm fluorescence, primary screen (AID 1151).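 Note: Shh protein binding to compounds spotted on small-molecule microarray slides; score combines spot fluorescence intensity with signal-to-noise across triplicate slides.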 Particulars: 635 nm fluorescence, higher = more signal.

Molecules are shown by their SMILES. The source made the active and inactive calls. Unless noted, the rule behind the calls is not given here.

Chain of Streptavidin (Streptomyces avidinii) (P22629 whole entry, looked up): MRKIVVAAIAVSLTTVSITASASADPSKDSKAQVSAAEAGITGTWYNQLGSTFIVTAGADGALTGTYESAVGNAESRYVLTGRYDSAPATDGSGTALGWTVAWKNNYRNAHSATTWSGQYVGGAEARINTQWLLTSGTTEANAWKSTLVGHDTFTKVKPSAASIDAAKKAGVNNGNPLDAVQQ
Chain of Torsin-1A (Homo sapiens) (O14656 whole entry, looked up): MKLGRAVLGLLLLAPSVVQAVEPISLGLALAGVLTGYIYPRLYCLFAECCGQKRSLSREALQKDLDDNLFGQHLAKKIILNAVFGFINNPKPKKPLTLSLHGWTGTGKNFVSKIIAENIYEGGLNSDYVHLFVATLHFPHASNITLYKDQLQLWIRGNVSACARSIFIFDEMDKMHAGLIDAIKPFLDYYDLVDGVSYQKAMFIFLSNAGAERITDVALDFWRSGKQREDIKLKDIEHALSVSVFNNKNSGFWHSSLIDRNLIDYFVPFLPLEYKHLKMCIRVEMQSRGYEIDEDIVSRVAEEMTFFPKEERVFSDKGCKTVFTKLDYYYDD
Chain of Follistatin (Homo sapiens) (P19883 whole entry, looked up): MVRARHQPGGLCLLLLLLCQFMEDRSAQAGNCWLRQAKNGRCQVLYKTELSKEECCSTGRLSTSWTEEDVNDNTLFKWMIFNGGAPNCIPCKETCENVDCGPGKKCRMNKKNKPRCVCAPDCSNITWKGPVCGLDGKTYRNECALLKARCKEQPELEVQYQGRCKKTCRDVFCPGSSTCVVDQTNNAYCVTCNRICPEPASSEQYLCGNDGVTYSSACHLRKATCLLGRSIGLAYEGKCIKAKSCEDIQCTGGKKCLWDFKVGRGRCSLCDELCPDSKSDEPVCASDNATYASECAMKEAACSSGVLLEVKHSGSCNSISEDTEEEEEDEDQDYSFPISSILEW
Chain of Fibroblast growth factor 2 (Homo sapiens) (P09038 whole entry, looked up): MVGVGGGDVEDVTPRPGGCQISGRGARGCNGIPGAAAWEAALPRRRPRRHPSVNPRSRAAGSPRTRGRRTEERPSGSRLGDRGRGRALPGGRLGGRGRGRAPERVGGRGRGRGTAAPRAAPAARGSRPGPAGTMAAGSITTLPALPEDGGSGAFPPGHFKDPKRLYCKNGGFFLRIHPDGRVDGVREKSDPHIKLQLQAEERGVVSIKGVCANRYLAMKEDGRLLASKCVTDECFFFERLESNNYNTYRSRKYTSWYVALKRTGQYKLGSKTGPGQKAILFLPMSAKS
Chain of Focal adhesion kinase 1 (Homo sapiens) (Q05397 whole entry, looked up): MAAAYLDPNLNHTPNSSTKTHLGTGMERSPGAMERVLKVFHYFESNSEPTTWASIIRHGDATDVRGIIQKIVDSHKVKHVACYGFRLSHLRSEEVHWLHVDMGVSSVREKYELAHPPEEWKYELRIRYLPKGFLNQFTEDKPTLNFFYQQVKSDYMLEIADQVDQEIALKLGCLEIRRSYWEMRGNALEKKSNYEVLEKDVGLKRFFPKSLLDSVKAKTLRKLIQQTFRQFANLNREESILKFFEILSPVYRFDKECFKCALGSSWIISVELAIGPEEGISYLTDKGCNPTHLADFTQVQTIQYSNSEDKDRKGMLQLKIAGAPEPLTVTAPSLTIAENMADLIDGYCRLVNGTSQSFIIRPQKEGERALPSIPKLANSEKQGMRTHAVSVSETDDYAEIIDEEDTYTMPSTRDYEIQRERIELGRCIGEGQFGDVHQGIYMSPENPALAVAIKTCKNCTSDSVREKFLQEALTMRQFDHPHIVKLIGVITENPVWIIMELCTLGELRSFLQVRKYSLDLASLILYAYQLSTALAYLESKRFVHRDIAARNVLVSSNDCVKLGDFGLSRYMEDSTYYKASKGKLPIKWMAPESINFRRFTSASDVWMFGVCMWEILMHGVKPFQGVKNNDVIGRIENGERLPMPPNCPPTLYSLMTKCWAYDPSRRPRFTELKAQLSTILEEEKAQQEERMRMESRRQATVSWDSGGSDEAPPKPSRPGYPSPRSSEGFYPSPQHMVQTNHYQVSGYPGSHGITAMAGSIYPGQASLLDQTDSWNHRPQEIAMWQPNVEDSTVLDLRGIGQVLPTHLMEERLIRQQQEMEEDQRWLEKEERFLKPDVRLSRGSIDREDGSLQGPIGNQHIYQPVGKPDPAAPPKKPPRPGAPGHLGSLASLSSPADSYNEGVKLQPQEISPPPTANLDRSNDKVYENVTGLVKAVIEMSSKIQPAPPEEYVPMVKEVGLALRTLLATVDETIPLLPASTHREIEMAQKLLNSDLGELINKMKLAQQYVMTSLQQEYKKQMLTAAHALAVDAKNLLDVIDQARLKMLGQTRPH
Chain of Luciferin 4-monooxygenase (Photinus pyralis) (P08659 whole entry, looked up): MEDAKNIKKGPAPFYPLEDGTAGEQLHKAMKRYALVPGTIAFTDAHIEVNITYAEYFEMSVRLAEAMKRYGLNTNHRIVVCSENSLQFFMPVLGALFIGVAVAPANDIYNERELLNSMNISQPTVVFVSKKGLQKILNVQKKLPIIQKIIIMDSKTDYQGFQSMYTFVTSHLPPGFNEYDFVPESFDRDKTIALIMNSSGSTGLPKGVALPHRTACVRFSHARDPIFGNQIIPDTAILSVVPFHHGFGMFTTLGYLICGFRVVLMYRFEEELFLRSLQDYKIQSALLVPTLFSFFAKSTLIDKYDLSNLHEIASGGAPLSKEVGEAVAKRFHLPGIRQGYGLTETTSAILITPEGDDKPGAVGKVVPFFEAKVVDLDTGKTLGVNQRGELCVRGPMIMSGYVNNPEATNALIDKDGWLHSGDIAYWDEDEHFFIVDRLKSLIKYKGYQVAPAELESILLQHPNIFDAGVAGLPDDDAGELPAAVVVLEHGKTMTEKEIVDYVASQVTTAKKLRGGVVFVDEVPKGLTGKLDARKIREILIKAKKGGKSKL

Take `CN(C)CCCNC(=O)[C@@]1(c2ccc([N+](=O)[O-])cc2)CC(=O)N(CC23CC4CC(CC(C4)C2)C3)[C@@H]1c1ccc(CO)cc1`: the composite z-score worked out at 1.03 in test [1]; 1.19 in test [2]; 0.703 in test [3]; 0.807 in test [4]; 1.28 in [5]; 0.844 in [6]. Also, the composite z-score with Lefty1 is 0.99; in [8], 0.955; in test [10], 0.461; in test [15], 2.03; in [16], 0.641; with Torsin-1A (Homo sapiens) [17], -0.183. The composite z-score in the test with Torsin-1A (Homo sapiens) [18] was determined as 0.0626; in test [19], 0.989. The z-score is 0.742 in test [7]; 0.292 (inactive) in [9]; -5.82 (inactive) in [11]; -0.262 (inactive) in test [12]; -0.295 (inactive) in test [13]; -0.741 (inactive) in test [14].
With `COCCOC(=O)N1C(=O)[C@@]2(c3cc(C#CC4(O)CCCCCC4)ccc31)[C@H](C(N)=O)[C@H]1C(=O)O[C@H](c3ccccc3)[C@H](c3ccccc3)N1[C@@H]2c1ccc(O)cc1`, the composite z-score was 1.28 in test [1]; 1.17 in test [2]; 0.124 in test [3]; 0.329 in [4]; 1.32 in test [5]; 0.869 in [6]. For the same compound, the composite z-score in the test with Lefty1 is 0.754; in test [8], 0.547; in test [10] it was 0.179; in [15] it was 0.184; in test [16], -0.0645; with Torsin-1A (Homo sapiens) [17], -0.0243. In addition, the composite z-score came to 0.0342 in the test with Torsin-1A (Homo sapiens) [18] and 0.778 in test [19]. Besides, the z-score was -0.317 in [7]; -1.4 (inactive) in test [9]; -1.02 (inactive) in test [11]; 0.00701 (inactive) in test [12]; 2.25 (inactive) in [13]; 3.59 (inactive) in test [14].
With `CCN(CC)c1ccc(N2CC=CC34O[C@@H]5/C=C\CCC(C)OC(=O)C5[C@H]3C(=O)N(CCO)[C@@H]4C2=O)cc1` (stereo not given in full), the composite z-score in test [1] was 2.08; in test [2] it was -0.204; in test [3], 0.235; in test [4], -1.45; in test [5], -0.69; in test [6] it was -0.734. For the same compound, the composite z-score is -0.171 with Lefty1; 0.144 in test [8]; -0.442 in [10]; -0.21 in test [15]; -0.0774 in test [16]; -1.12 with Torsin-1A (Homo sapiens) [17]. In addition, the composite z-score in the test with Torsin-1A (Homo sapiens) [18] is -1.25; in test [19] it was 0.414. Moreover, the z-score in test [7] is 0.431; in test [9], -0.801 (inactive); in [11] it was -1.33 (inactive); in test [12], 0.655 (inactive); in [13], 0.195 (inactive); in test [14] it was -0.295 (inactive).
On to `C[C@H]1C2=C3C(CC[C@H]4C(OCc5ccc(F)cc5C(F)(F)F)OC[C@](C)([C@@H]34)N(C(=O)OC(C)(C)C)C2)C2COC(=O)OCC21` (stereo not given in full), for which the composite z-score was 2.42 in test [1]; 1.16 in test [2]; 1.46 in test [3]; 0.96 in [4]; 0.856 in test [5]; -1.5 in test [6]. Further, the composite z-score was -0.225 with Lefty1; 0.792 in test [8]; 0.163 in test [10]; 1.29 in test [15]; 0.0992 in [16]; 0.639 with Torsin-1A (Homo sapiens) [17]. In addition, the composite z-score in the test with Torsin-1A (Homo sapiens) [18] is 0.988; in test [19], -0.789. In addition, the z-score was 1.75 in test [7]; 1.85 (inactive) in test [9]; -1.13 (inactive) in [11]; -0.318 (inactive) in test [12]; 0.201 (inactive) in [13]; 0.796 (inactive) in test [14].
